Bioassay records as filed in PubChem.
Mtb hypoxia rep: inhibitors of hypoxia-regulated fluorescent reporter in Mycobacterium tuberculosis; M. tuberculosis hypoxia-regulated fluorescent reporter, fluorescence; fluorescence inhibition, % (no concentration beside the values); actives 0.1% (n = 300,000); AID 1159583; in the data active means fluorescence inhibition mostly above about 23%, no sharp cut-off; inactive means mostly below about 17%
PrPC TRFRET: reduces human prion protein on the cell surface. P04156. cell surface PrPC, TR-FRET read-out. inhibition, % at 13.8 µM. actives 0.43% (n = 370,000). AID 720596; in the data active means inhibition above about 24%
RecA intein inh: Mtb RecA intein splicing inhibition; cell-free RecA intein splicing, fluorescence; inhibition, % (no concentration beside the values); actives 0.75% (n = 290,000); AID 2221; in the data active means inhibition above about 30%
BJeLR lethal: kills HRASV12-expressing BJeLR cells. BJeLR (HRASV12) viability, CellTiter-Glo ATP luminescence, 48 h. inhibition, % (test concentration not listed). actives 0.17% (n = 300,000). AID 1554; in the data active means inhibition above about 50%
PrP 5UTR inh: suppresses PrP 5' UTR mRNA reporter expression. inhibition, % (no concentration beside the values). actives 0.35% (n = 340,000). cell-based PrP 5' UTR mRNA reporter, plate reader. AID 488862; in the data active means inhibition above about 52%
SARS 3CLpro inh: SARS-CoV 3CLpro protease inhibition; P0C6X7; recombinant SARS-CoV 3CLpro, quenched FRET peptide cleavage; actives 0.14% (n = 290,000); inhibition, % at 6 µM; in the data active means inhibition above about 12%
GFP chromo cs: counter-screen GFP chromophore formation inhibition | actives 83% (n = 2,100) | EC50, µM | cell-free GFP chromophore formation, fluorescence | shares compounds with RecA intein inh; call rule not given here
Numbers stand for hits; n = inactive; x = no result shown. Only some compounds are listed: those with a hit (about 1.4% of all), similar ones and a draw of the others.

SMILES	Mtb hypoxia rep	PrPC TRFRET	RecA intein inh	BJeLR lethal	PrP 5UTR inh	SARS 3CLpro inh	GFP chromo cs
CC1CN(C(C)CO)C(=O)c2cccc(NC(=O)c3cnccn3)c2OC1CN(C)C(=O)Nc1ccc2c(c1)OCO2 (stereo not given)	n	x	x	x	x	x	x
CCc1nnc(N/N=C/c2cc(Br)c(O)cc2O)n1N	x	n	40	n	n	n	32
CCOc1ccc2c(c1)/C(=N/N1C(=O)c3ccccc3C1=O)C(=O)N2	x	n	n	n	n	n	x
Cc1ccc(N2CCN(N=Cc3ccncc3)CC2)cc1	n	x	x	x	x	x	x
CC1(C)Cc2ccccc2C2=NNC(=O)C2=N1	n	n	94	n	n	n	1.1
CN(C1=C(NC(=O)c2ccccc2)C(=O)c2ccccc2C1=O)C1CCS(=O)(=O)C1 (stereo not given)	n	n	92.5	n	n	n	2.66
COc1ccc(S(=O)(=O)Nc2c(O)ccc3ccccc23)cc1OC	n	n	96	n	n	x	4.6
Cc1cc(C)cc(C(=O)NN=Cc2ccoc2)c1	n	x	x	x	x	x	x
CCN(CC)S(=O)(=O)c1ccc(NC=C(C#N)C#N)cc1	n	n	n	n	n	n	x
Nn1c(-c2ccc(F)cc2)nc2ccccc2c1=O	n	n	n	n	n	n	x
CC(C)NC(=O)N(C)CC1Oc2c(NC(=O)C3CC3)cccc2C(=O)N(C(C)CO)CC1C (stereo not given)	n	x	x	x	x	x	x
CC(=O)c1ccc(OC(=O)c2cccs2)cc1	n	n	35.5	n	n	n	n
CCCC(=O)OCCNc1cc(SCCC(=O)OC)c2nonc2c1[N+](=O)[O-]	x	n	38.7	n	n	n	17.8
COc1ccc(C(c2c(C)[nH][nH]c2=O)c2c(C)[nH][nH]c2=O)cc1Br	n	n	98	n	n	n	0.59
Cc1[nH]nc2c1C1(CCC(c3ccccc3)CC1)C(C#N)=C(N)O2 (stereo not given)	n	n	77	n	n	n	25
O=C1C(=O)N(CCCn2ccnc2)C(c2ccc(Br)cc2)/C1=C(\O)c1ccc2c(c1)OCCO2 (stereo not given)	n	n	n	n	n	n	x
O=S(=O)(NN=Cc1ccc2c(c1)OCO2)c1ccc(Br)cc1	n	x	x	x	x	x	x
CNC(=C[N+](=O)[O-])NCCSCc1ccc(CN(C)C)o1	n	x	x	x	x	x	x
CC(=O)N1CCC2(CC1)C(C#N)=C(N)Oc1n[nH]c(C)c12	n	n	79	n	n	n	15
Cc1cc(-c2[nH]nc3c2C(c2cccc(O)c2)C(C#N)=C(N)O3)c(C)s1 (stereo not given)	n	n	83	n	n	n	9.3
COc1cc(C=NNC(=O)c2c(C)nnn2-c2nonc2N)ccc1O	n	x	x	x	x	x	x
COc1ccc(C2C(C#N)=C(N)Oc3n[nH]c(C)c32)cc1Cn1cc([N+](=O)[O-])cn1 (stereo not given)	x	n	76.2	n	n	n	11.7
CC(=NNc1ccccn1)c1ccc(OC(F)F)cc1	n	x	x	x	x	x	x
COC(=O)C1=C(c2ccc(F)cc2OCc2ccccc2)CC2CCC1N2C(=O)N1CCC(O)CC1 (stereo not given)	n	x	x	x	x	x	x
N#CC1=C(N)Oc2cc(O)ccc2C1c1cccs1 (stereo not given)	x	n	n	n	n	n	x
SMILES	Mtb hypoxia rep	PrPC TRFRET	RecA intein inh	BJeLR lethal	PrP 5UTR inh	SARS 3CLpro inh	GFP chromo cs
CC(C)CC(CO)Nc1nc(N(C)c2cccc(Cl)c2)c2ncn(C(C)C)c2n1 (stereo not given)	n	x	x	x	x	x	x
O=c1[nH]c(CCl)nc2cc(-c3ccc(F)cc3)sc12	x	n	36	n	n	n	31
CC1CN(C(C)CO)C(=O)c2cccc(NC(=O)NC3CCCCC3)c2OC1CN(C)S(=O)(=O)c1cccs1 (stereo not given)	n	x	x	x	x	x	x
CCCCCN1N=C(C)CC1=O	n	n	78.7	n	n	n	13.1
CC1CCCN(C(=O)COc2ccc(NC(=O)c3cccs3)cc2)C1 (stereo not given)	n	n	44.3	n	n	n	n
CC1=Nc2ncnn2C(c2ccccc2)C1=NO (stereo not given)	n	x	x	x	x	x	x
COc1cc(C2C(C#N)=C(N)Oc3n[nH]c(C)c32)cc2c1OCO2 (stereo not given)	n	n	92.5	n	n	n	4.94
Cc1cccc(C)c1-n1cccc1/C=C1\SC(=S)N(c2cccc(C(=O)O)c2)C1=O	n	n	33.5	n	n	n	11
O=C(CCl)N1N=C(c2ccco2)CC1c1cccs1 (stereo not given)	x	x	67	n	n	n	25
